# Only some compounds are listed: those with a hit (about 3.7% of all), similar ones and a draw of the others.
# tim23-1 inh – growth inhibitors of tim23-1 mutant yeast. S. cerevisiae tim23-1 growth, BacTiter-Glo luminescence, 24 h. inhibition, % at 20 µM. actives 1.3% (n = 330,000). AID 463212;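 active = growth inhibition of the mutant yeast at or above 50%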;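 note: temperature-sensitive mutant grown at 25 °C; plate controls were DMSO-treated mutant yeast for no effect and medium wells lacking yeast for full effect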
# tim10-1 inh – inhibits growth of tim10-1 mutant yeast | S. cerevisiae tim10-1 ts strain growth, BacTiter-Glo, 24 h | inhibition, % at 20 µM | actives 2.2% (n = 330,000);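 active = inhibition of at least 40%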;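 note: mutant grown at 25 °C; 0% = DMSO wells with yeast and 100% = wells holding no yeast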
# TIM10 inh – TIM10 yeast growth inhibition. S. cerevisiae TIM10 strain growth, BacTiter-Glo luminescence, 24 h. inhibition, % at 10 µM. actives 1.4% (n = 330,000);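 active = inhibition of 40% or more at the single tested concentration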;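 note: wild-type TIM10 isogenic control strain grown at permissive 25 °C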
# V-ATPase pH – alters yeast V-ATPase proton transport; actives 0.37% (n = 350,000); response, % at 10 µM; S. cerevisiae, pHLuorin cytosolic pH fluorescence; in the data active = response mostly above about 7.3%, no sharp cut-off; inactive = mostly below about 5.4%; note: actives read high
# PfHsp90 yeast 2 – inhibits growth of yeast expressing Plasmodium falciparum Hsp90. S. cerevisiae expressing PfHsp90, BacTiter-Glo ATP, 48 h; yeast lacking PDR1 and PDR3 efflux regulators. inhibition, % at 9.4 µM. actives 0.32% (n = 310,000);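 active = every replicate shows inhibition above about 80%, whatever the replicate mean, limit read from the data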;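 note: 0% = DMSO neutral controls and 100% = 20 µM radicicol positive controls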
# tim10-1 conf – tim10-1 yeast growth inhibition, confirmed; shares compounds with tim10-1 inh; S. cerevisiae tim10-1 ts strain growth, BacTiter-Glo, 24 h; inhibition, % at 20 µM; actives 56% (n = 7,400); AID 463213;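 active = inhibition of yeast growth at or above a set limit in either of two repeat tests at 20 µM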;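 note: tim10-1 mutant grown at permissive 25 °C to find synthetic lethal compounds; 0% = DMSO yeast wells and 100% = medium wells without yeast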
# Active calls of the source: *; . = no result shown.
SMILES,tim23-1 inh,tim10-1 inh,TIM10 inh,V-ATPase pH,PfHsp90 yeast 2,others
O=C(NNC(=S)NC(=O)c1ccccc1)c1cccc([N+](=O)[O-])c1,18.4,-2.3,22.0,-2.0,26.3,
Cc1ccc(N=C2C(=O)Nc3ccc(C)c(Br)c32)cc1,32.5,41.4*,15.8,-1.9,-4.8,tim10-1 conf=29.9*
Cc1cccc(-c2nc(=S)c3c(n2Cc2ccco2)CCCC3)c1,10.4,27.9,20.2,-1.2,.,
Cc1scc(C(=O)N/N=C/c2ccc([N+](=O)[O-])o2)c1C,46.5,46.2*,37.4,-0.5,.,tim10-1 conf=16.4
COc1cc(N)c(Cl)cc1C(=O)OCC(=O)NC(=O)NCc1ccco1,-9.1,-17.1,-5.8,-2.3,-4.6,
O=[N+]([O-])c1nn(-c2ccc(Cl)cc2)n(O)c1=NCc1cccnc1,35.1,42.2*,29.5,4.0,0.9,tim10-1 conf=30.4*
O=C(N/N=C/c1ccccc1)c1ccco1,14.6,-14.4,-2.0,2.7,18.7,
Cc1ccc(S(=O)(=O)c2nc(S(C)(=O)=O)sc2N2CCC(O)CC2)cc1,-8.4,-3.6,1.2,0.7,-57.6,
COc1cc(-c2nnc(COc3ccc4cc(Br)ccc4c3)o2)cc(OC)c1OC,18.8,24.1,12.6,-1.9,-10.3,
CN1/C(=C\C(=O)COC(=O)CNC(=O)c2ccc3ccccc3c2)C(C)(C)c2ccccc21,32.4,43.9*,13.7,-0.9,10.6,tim10-1 conf=16.1
COc1ccc2[nH]c(C(=O)N(Cc3ccccn3)Cc3ccccn3)cc2c1,20.0,25.9,19.5,36.9*,9.5,
CCOC(=O)N1CCN(C(=O)c2cc(-c3ccc(F)cc3)[nH]c2C)CC1,10.9,17.8,14.5,-4.8,.,
Cc1cccc(NC(=S)/N=C(\N)Nc2nc(C)c3ccc(C)cc3n2)c1,20.1,34.8,24.1,0.5,-26.5,
COc1ccc(-c2cc3nc(-c4ccccc4)cc(N4CCN(C(C)=O)CC4)n3n2)cc1,.,.,.,1.1,.,
O=C(NC1CCC(=O)N(CCSc2ccccc2)CC1)OCc1ccccc1 (stereo unspecified),31.9,48.2*,17.6,-12.0,-19.7,tim10-1 conf=19.9
COc1ccc(-c2nc(NC(C)=O)sc2-c2ccccc2)cc1,42.2,41.7*,26.4,4.1,-15.7,tim10-1 conf=20.2
Cc1cc(Br)ccc1NC(=O)CNC(=O)CN1C(=O)NC2(CCCCCC2)C1=O,17.5,11.8,18.7,3.7,-33.4,
O=[N+]([O-])c1ccc(N=NNc2ccccc2)cc1,26.3,41.6*,14.2,1.3,-3.0,tim10-1 conf=34.5*
Cc1cccc(Cc2c(C)nc3c(C(=O)N4CCN(Cc5ccc6c(c5)OCO6)CC4)cnn3c2C)c1,25.3,42.2*,30.8,-4.8,17.7,tim10-1 conf=15.7
Cc1cccc(N2CCN(S(=O)(=O)c3ccc4c(c3)OCCO4)CC2)c1C,36.6,46.3*,12.4,6.0,1.1,tim10-1 conf=31.7*
Cc1nn(C(C)(C)C)c(OC(=O)c2cccs2)c1Sc1ccccc1,28.3,25.5,16.5,-6.7,-4.4,
Cc1ccc(C)c(NC(=S)N/N=C2\CCc3ccccc32)c1,31.2,29.5,36.6,-2.5,-50.7,
Cc1ccccc1C(=O)OCC(=O)N(C)c1ccccc1,37.3,51.7*,16.2,-0.5,-3.6,tim10-1 conf=31.5*
CCn1cc(C2CC(=O)NC2=O)c2ccccc21 (stereo unspecified),4.4,6.2,-10.4,0.5,16.1,
CCc1cccc(CC)c1NC(=O)c1ccccc1,3.9,10.6,9.1,.,-9.9,
SMILES,tim23-1 inh,tim10-1 inh,TIM10 inh,V-ATPase pH,PfHsp90 yeast 2,others
COc1ccc(-c2cc(C)no2)cc1S(=O)(=O)NCCCN(C)Cc1ccccc1,2.7,5.4,1.9,4.6,26.3,
CN(C)c1ccc(C(=O)/C=C/c2cccnc2)cc1,19.4,19.3,9.2,-2.7,-9.6,
CCC(CC)CN1CCC(CN2C(=S)NC[C@@H]2[C@@H](C)CC)CC1,.,.,.,-0.9,1.2,
CC1CCCCN1C(=O)CSc1nnc(-c2ccccc2O)o1 (stereo unspecified),8.2,11.2,19.8,2.1,4.6,
C=CCc1ccc(O)c(-c2cc(CC=C)ccc2O)c1,30.8,43.0*,30.5,-2.0,-81.2,tim10-1 conf=44.5*
CC1=CC(C)(C)N2C(=O)C3(SCC(=O)N3c3ccc(O)cc3)c3cc(C)cc1c32 (stereo unspecified),27.3,42.7*,22.7,-0.4,1.1,tim10-1 conf=19.8
CCN(CC)c1ccc(S(=O)(=O)N2CCOCC2)cc1NC(=O)CN1CCc2ccccc2C1,10.7,49.9*,30.6,-0.5,16.6,tim10-1 conf=9.9
Cc1nc(Oc2ccccc2)c2oc3ccccc3c2n1,5.7,42.2*,12.6,3.6,-3.9,tim10-1 conf=24.1
CCn1c(/C=C/c2ccc(O)c(O)c2)nc2ccccc2c1=O,2.9,20.0,11.5,6.0,-15.5,
CCc1ccccc1OCC(=O)Nc1cccc(S(=O)(=O)N2CCCC2)c1,30.2,41.7*,15.4,0.0,-3.6,tim10-1 conf=26.5
O=C(CC(=O)c1ccccc1)Nc1ccccc1,8.6,0.9,13.9,-0.4,-2.5,
COc1ccc(N2CCN(C(=O)COC(=O)c3oc4ccccc4c3C)CC2)cc1,47.6,21.1,19.3,7.5,10.8,
CC(C)(C)c1ccc(S(=O)(=O)CC(O)CSc2nc3c(cc2C#N)CCCC3)cc1 (stereo unspecified),7.2,40.3*,37.2,-0.4,-5.4,tim10-1 conf=24.8
CCOC(=O)c1c(C)[nH]c(C(=O)COC(=O)/C=C/c2ccc(OC(F)F)cc2)c1C,6.4,9.7,4.0,4.4,-4.2,
C/C(=N\NC(=O)CNC(=O)c1cccs1)c1ccc(Cl)c(Cl)c1,40.9,50.6*,2.4,8.2,-11.4,tim10-1 conf=-5.0
COc1ccc(S(=O)(=O)N=C2C=C(C)C(=O)C(C)=C2)cc1,17.8,17.5,7.1,3.0,-13.4,
O=C(COn1nnc2ccc(Cl)cc21)NC12CC3CC(CC(C3)C1)C2,48.1,40.5*,37.2,-5.5,12.1,tim10-1 conf=32.4*
Nc1nc(Cl)cc(N2CCC(c3cc(-c4ccc(Cl)cc4)n[nH]3)CC2)n1,48.4,84.4*,35.4,3.3,-32.1,tim10-1 conf=73.0*
COC(=O)C1=C(C)N(CCCC(=O)O)C(=O)NC1c1ccccc1OS(=O)(=O)c1ccc([N+](=O)[O-])cc1 (stereo unspecified),10.6,8.3,10.5,0.7,2.4,
CC1C(=O)C(C)C(c2ccc(Br)cc2)NC1c1ccc(Br)cc1 (stereo unspecified),44.6,48.2*,8.6,1.9,-49.9,tim10-1 conf=12.4
NC(=O)c1cccc2ccccc12,-1.1,0.8,1.6,2.9,-25.6,
COc1ccccc1C(=O)Nc1ccc(-c2nnn(CC(=O)NCc3ccco3)n2)cc1,-26.3,11.7,-19.3,0.8,-14.1,
Cc1c(C(=O)Nc2nonc2-c2ccc(F)cc2)oc2ccc(F)cc12,-3.6,44.3*,1.8,-6.5,-46.8,tim10-1 conf=-17.1
O=C1CC(N2CCN(c3cccc(C(F)(F)F)c3)CC2)C(=O)N1c1ccccc1 (stereo unspecified),13.1,40.8*,2.7,0.6,.,tim10-1 conf=24.6
COc1ccc(NC(=O)C2CCCCN2S(=O)(=O)c2ccc(F)cc2)c(OC)c1 (stereo unspecified),31.4,43.8*,33.7,0.4,2.9,tim10-1 conf=28.6
COc1ccc2c(c1)OC[C@H]1[C@H]2N2C(=O)c3cc(OC)ccc3NC(=O)[C@@]2(C)[C@H]1c1ccccc1,17.7,44.2*,14.6,-1.6,112.6*,tim10-1 conf=3.9
O=C(Nc1ccc(Cl)cc1)c1ccc2c(=O)n3c(nc2c1)CCCCC3,-14.1,-6.2,-1.4,0.1,.,
CC(C)(C)NC(=S)NNC(=O)[C@H]1C[C@@H]1c1ccccc1,3.5,15.1,15.4,2.9,5.4,
COc1ccc(-c2cc(=O)n(-c3ccc([N+](=O)[O-])cc3)[nH]2)cc1,28.4,50.5*,28.8,1.7,48.8,tim10-1 conf=38.0*
Cc1ccnc(NC(=O)C2CCCN(c3ncnc4c3nc3n4CCCCC3)C2)c1 (stereo unspecified),32.7,45.0*,22.2,-2.5,-8.0,tim10-1 conf=16.8

# Source: PubChem BioAssay (several laboratories)
